Data published in PubChem BioAssay (NCI).
The panel holds about 83,000 compounds, 20% with a hit somewhere; the sample as a whole holds those more often.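 Treatment: one concentration, 48 hours, 96-well format. Scoring: percent growth, with anything below 10 considered active.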 Active and inactive are the calls of the source.

Tests used:
Experiment in all cases: NCI-60 one-dose screen, 48 h (100 = growth as untreated, 0 = no growth, -100 = all killed)
NCI-H23 lung = settings: 10 µM unless noted
NCI-H226 lung = settings: 10 µM unless noted
NCI-H322M lung = settings: 10 µM unless noted
HOP-62 NSCLC = settings: 10 µM unless noted
NCI-H460 lung = settings: 10 µM unless noted
HOP-92 NSCLC = settings: 10 µM unless noted
NCI-H522 lung = settings: 10 µM unless noted
A549/ATCC NSCLC = settings: 10 µM unless noted
786-0 renal = settings: 10 µM unless noted
COLO 205 colon = settings: 10 µM unless noted
DU-145 prostate = settings: 10 µM unless noted
K-562 leukemia = settings: 10 µM unless noted
MALME-3M melanoma = settings: 10 µM unless noted
MDA-MB-231 breast = settings: 10 µM unless noted
RXF 393 renal = settings: 10 µM unless noted
SF-268 CNS = settings: 10 µM unless noted
SF-295 CNS = settings: 10 µM unless noted
SF-539 CNS = settings: 10 µM unless noted
UACC-257 melanoma = settings: 10 µM
M14 melanoma = settings: 10 µM unless noted

Measured: growth

C=CCN=C1NC(=O)/C(=C/c2cc(C(C)(C)C)c(O)c(C(C)(C)C)c2)S1
inactive: NCI-H23 lung 90.2% | NCI-H226 lung 97.7% | NCI-H322M lung 87.9% | HOP-62 NSCLC 77.2% | NCI-H460 lung 72.8% | HOP-92 NSCLC 82.2% | NCI-H522 lung 44.5% | A549/ATCC NSCLC 63.4% | 786-0 renal 66.1% | COLO 205 colon 81.3% | DU-145 prostate 84% | K-562 leukemia 30.8% | MALME-3M melanoma 75.4% | MDA-MB-231 breast 86.8% | RXF 393 renal 62.4% | SF-268 CNS 82% | SF-295 CNS 69.3% | SF-539 CNS 87.6% | UACC-257 melanoma 93% | M14 melanoma 52.4%

Cc1sc(N=Nc2ccc(N(C)C)cc2)[n+]([O-])c1C
inactive: NCI-H23 lung 98.4% | NCI-H226 lung 92.6% | NCI-H322M lung 94.5% | HOP-62 NSCLC 106% | NCI-H460 lung 99.3% | HOP-92 NSCLC 74.7% | NCI-H522 lung 98.4% | A549/ATCC NSCLC 100% | 786-0 renal 103% | COLO 205 colon 104% | DU-145 prostate 102% | K-562 leukemia 121% | MALME-3M melanoma 91.2% | MDA-MB-231 breast 96.2% | RXF 393 renal 79.7% | SF-268 CNS 95.7% | SF-295 CNS 106% | SF-539 CNS 100% | UACC-257 melanoma 105% | M14 melanoma 99.8%

N=C(N)c1ccc(-c2ccc(-c3ccc(Cl)cc3)o2)nc1
active: NCI-H23 lung -81.9% | NCI-H226 lung -68.2% | NCI-H322M lung -94.5% | HOP-62 NSCLC -85.5% | NCI-H460 lung -91.6% | HOP-92 NSCLC -87.7% | NCI-H522 lung -78.9% | A549/ATCC NSCLC -82.8% | 786-0 renal -85.1% | COLO 205 colon -87.5% | DU-145 prostate -98.4% | MALME-3M melanoma -66.4% | MDA-MB-231 breast -90% | RXF 393 renal -98.1% | SF-268 CNS -95.6% | SF-295 CNS -85.4% | SF-539 CNS -92.4% | UACC-257 melanoma -89% | M14 melanoma -88.3%
inactive: K-562 leukemia 112%

COc1ccc(Cn2c(SC)nc(=O)n(Cc3ccc(Cl)cc3)c2=O)cc1
inactive: NCI-H23 lung 93.7% | NCI-H226 lung 106% | NCI-H322M lung 90.2% | HOP-62 NSCLC 94.6% | NCI-H460 lung 103% | HOP-92 NSCLC 90% | NCI-H522 lung 93.9% | A549/ATCC NSCLC 87.9% | 786-0 renal 98.7% | COLO 205 colon 98.8% | DU-145 prostate 103% | K-562 leukemia 92.6% | MALME-3M melanoma 95.1% | MDA-MB-231 breast 99.4% | RXF 393 renal 107% | SF-268 CNS 94.1% | SF-295 CNS 59.7% | SF-539 CNS 106% | UACC-257 melanoma 102% | M14 melanoma 98.6%

O=C(COc1ccccc1)N1N=C(c2ccc(Cl)cc2)CC1c1c[nH]c2ccccc12 (configuration not stated)
inactive: NCI-H23 lung 76.1% | NCI-H226 lung 65.2% | NCI-H322M lung 86.4% | HOP-62 NSCLC 66.6% | NCI-H460 lung 47.9% | HOP-92 NSCLC 62.1% | NCI-H522 lung 73.9% | A549/ATCC NSCLC 58.4% | 786-0 renal 71% | COLO 205 colon 86.9% | DU-145 prostate 92% | K-562 leukemia 71.2% | MALME-3M melanoma 74.1% | MDA-MB-231 breast 47.7% | RXF 393 renal 103% | SF-268 CNS 71.9% | SF-295 CNS 92.1% | SF-539 CNS 87.1% | UACC-257 melanoma 89.1% | M14 melanoma 83.1%

Clc1nc(-c2cccnc2)nc2sc3c(c12)CCCCCC3
inactive: NCI-H23 lung 99.5% | NCI-H226 lung 98.6% | NCI-H322M lung 102% | HOP-62 NSCLC 97.5% | NCI-H460 lung 107% | HOP-92 NSCLC 86.2% | NCI-H522 lung 85.7% | A549/ATCC NSCLC 94.8% | 786-0 renal 101% | COLO 205 colon 107% | DU-145 prostate 109% | K-562 leukemia 101% | MALME-3M melanoma 103% | MDA-MB-231 breast 97.7% | RXF 393 renal 116% | SF-268 CNS 95.7% | SF-295 CNS 92.9% | SF-539 CNS 96.6% | UACC-257 melanoma 93.1% | M14 melanoma 107%

O=C(CCC(=O)OC1CCCC1)OC1CCCC1
inactive: NCI-H23 lung 105% | NCI-H226 lung 96.3% | NCI-H322M lung 97% | HOP-62 NSCLC 109% | NCI-H460 lung 104% | HOP-92 NSCLC 73.1% | NCI-H522 lung 79.8% | A549/ATCC NSCLC 91.4% | 786-0 renal 104% | COLO 205 colon 116% | DU-145 prostate 102% | K-562 leukemia 96% | MALME-3M melanoma 102% | MDA-MB-231 breast 105% | RXF 393 renal 97.6% | SF-268 CNS 99.7% | SF-295 CNS 99.3% | SF-539 CNS 87.8% | UACC-257 melanoma 85.4% | M14 melanoma 112%

COc1cc(NCCN=C(N)NC(N)=NC(C)C)c2ncccc2c1
active: NCI-H522 lung -3.01% | MALME-3M melanoma -11% | SF-539 CNS 6.08%
inactive: NCI-H23 lung 44.7% | NCI-H226 lung 94.7% | NCI-H322M lung 47.4% | HOP-62 NSCLC 94.8% | NCI-H460 lung 82.1% | HOP-92 NSCLC 33.2% | A549/ATCC NSCLC 91.4% | 786-0 renal 105% | COLO 205 colon 20.4% | DU-145 prostate 103% | K-562 leukemia 55.5% | MDA-MB-231 breast 69.3% | RXF 393 renal 101% | SF-268 CNS 45.1% | SF-295 CNS 108% | UACC-257 melanoma 72.1% | M14 melanoma 88.6%

O=C(CN1CCN(c2cc3c(cc2F)c(=O)c(C(=O)O)cn3C2CC2)CC1)Nc1ccc(C(=O)/C=C/c2ccc(Cl)cc2)cc1
inactive: NCI-H23 lung 105% | NCI-H226 lung 92.5% | NCI-H322M lung 111% | HOP-62 NSCLC 107% | NCI-H460 lung 112% | HOP-92 NSCLC 95.8% | NCI-H522 lung 47.7% | A549/ATCC NSCLC 97.6% | 786-0 renal 88.9% | COLO 205 colon 112% | DU-145 prostate 120% | K-562 leukemia 104% | MALME-3M melanoma 100% | MDA-MB-231 breast 115% | RXF 393 renal 94.1% | SF-268 CNS 121% | SF-295 CNS 82.1% | SF-539 CNS 99.5% | UACC-257 melanoma 103% | M14 melanoma 96.3%

CC[C@]1(O)C[C@@H]2CN(Cc3c([nH]c4ccccc34)[C@@](C(=O)OC)(c3cc4c(cc3OC)N(C)[C@H]3[C@@](O)(C(=O)OC)[C@H](OC(C)=O)[C@]5(CC)[C@@H]6C[C@@H]6CN6CC[C@]43[C@@H]65)C2)C1
active: NCI-H460 lung 6.73% | HOP-92 NSCLC -12% | NCI-H522 lung -20.3% | COLO 205 colon -49.5% | DU-145 prostate 7.39% | MDA-MB-231 breast 0.275% | SF-295 CNS -13.9% | SF-539 CNS -0.324% | M14 melanoma -23.2%
inactive: NCI-H23 lung 25.7% | NCI-H226 lung 50.2% | NCI-H322M lung 44.7% | HOP-62 NSCLC 38.8% | A549/ATCC NSCLC 22.2% | 786-0 renal 21.4% | K-562 leukemia 11.8% | MALME-3M melanoma 38% | RXF 393 renal 15.2% | SF-268 CNS 28.1% | UACC-257 melanoma 71.7%

O=S(=O)(NCCCNc1cc(-c2cn(-c3ccccc3)nc2-c2cccc(O)c2)ccn1)c1ccc(Br)cc1
inactive: NCI-H23 lung 25.2% | NCI-H226 lung 22.2% | NCI-H322M lung 20.7% | HOP-62 NSCLC 15.8% | NCI-H522 lung 25.6% | A549/ATCC NSCLC 17.4% | DU-145 prostate 31.3% | SF-268 CNS 17.9% | SF-539 CNS 18.9%
active: NCI-H460 lung 5.69% | HOP-92 NSCLC -5.67% | 786-0 renal -9.38% | COLO 205 colon -70.3% | K-562 leukemia -21.3% | MALME-3M melanoma -27.3% | MDA-MB-231 breast -20.7% | RXF 393 renal 2.04% | SF-295 CNS -55.2% | M14 melanoma 0.533%

NS(=O)(=O)c1ccc(NCC(=O)Nc2ccc(-c3nc4ccccc4s3)cc2)cc1
active: NCI-H522 lung -63.8% | K-562 leukemia 8.38%
inactive: NCI-H23 lung 74.7% | NCI-H226 lung 83.7% | NCI-H322M lung 88% | HOP-62 NSCLC 118% | NCI-H460 lung 92.5% | HOP-92 NSCLC 73.5% | A549/ATCC NSCLC 92.6% | 786-0 renal 12.1% | COLO 205 colon 98.5% | DU-145 prostate 47% | MALME-3M melanoma 53.6% | MDA-MB-231 breast 45% | RXF 393 renal 99.9% | SF-268 CNS 25.1% | SF-295 CNS 98.8% | SF-539 CNS 91.4% | UACC-257 melanoma 97.2% | M14 melanoma 45.6%

CCNc1nc(N2CC(=O)Nc3cc(OC)ccc32)c2ccccc2n1
active: NCI-H23 lung 3.23% | NCI-H460 lung -5.18% | HOP-92 NSCLC -2.59% | NCI-H522 lung -8.1% | COLO 205 colon -48.4% | DU-145 prostate -1.09% | K-562 leukemia 6.9% | SF-295 CNS -5.23% | SF-539 CNS -4.78% | M14 melanoma 7.3%
inactive: NCI-H226 lung 50.3% | NCI-H322M lung 36.6% | HOP-62 NSCLC 25.5% | A549/ATCC NSCLC 20.4% | 786-0 renal 12% | MALME-3M melanoma 51% | MDA-MB-231 breast 12.7% | RXF 393 renal 33.7% | SF-268 CNS 14.8%

O=C(/C=C/CN1CCCCC1)Nc1cc2c(Nc3ccc(F)c(Cl)c3F)ncnc2cc1OCCOC(F)F
active: NCI-H322M lung 5.03% | HOP-92 NSCLC -39.2% | NCI-H522 lung -32% | K-562 leukemia 7.24% | MDA-MB-231 breast -4.23% | RXF 393 renal -17.1%
inactive: NCI-H23 lung 26.3% | NCI-H226 lung 28.6% | HOP-62 NSCLC 20.6% | NCI-H460 lung 21.7% | A549/ATCC NSCLC 18.2% | 786-0 renal 10.7% | COLO 205 colon 24.8% | DU-145 prostate 17.6% | MALME-3M melanoma 25.8% | SF-268 CNS 16.1% | SF-295 CNS 28.1% | SF-539 CNS 16.8% | M14 melanoma 34.2%
